By AC50 is commonly meant the concentration at which the activity in the assay is half-maximal.

Inconclusive results are not listed. Activity calls are given as the source filed them. The calls were made as follows, unless noted: active = hit-call score of the fitted dose curve at least 0.9, where 1 is the maximum; inactive = score below 0.9.

In PubChem BioAssay (EPA / NIEHS) one finds outcome and AC50 data, which are given here for 29 molecules.

Sequence of human Retinoic Acid Receptor beta (RARb), RARB (gene 5915) (P10826 whole entry, looked up): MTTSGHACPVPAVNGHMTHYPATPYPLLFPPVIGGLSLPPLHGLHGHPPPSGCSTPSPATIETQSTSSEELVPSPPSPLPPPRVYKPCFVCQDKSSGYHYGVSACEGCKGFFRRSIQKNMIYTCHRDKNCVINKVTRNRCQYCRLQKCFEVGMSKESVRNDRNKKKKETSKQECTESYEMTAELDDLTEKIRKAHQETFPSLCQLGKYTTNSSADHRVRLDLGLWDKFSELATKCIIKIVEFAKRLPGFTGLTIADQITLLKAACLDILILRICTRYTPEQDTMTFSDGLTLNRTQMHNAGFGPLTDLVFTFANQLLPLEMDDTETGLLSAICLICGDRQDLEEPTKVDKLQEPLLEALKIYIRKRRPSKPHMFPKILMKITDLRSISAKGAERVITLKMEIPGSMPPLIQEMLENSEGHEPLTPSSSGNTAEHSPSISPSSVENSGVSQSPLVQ

Read-out in the first test: Intercellular Adhesion Molecule 1 (ICAM1), ICAM1 (gene 3383)
In words: BSK_3C_ICAM1: BioMAP Diversity Plus: 3C Assay for Intercellular Adhesion Molecule 1 (ICAM1) Biomarker Activity (AID 2283003). Conditions: primary human endothelial cells (HUVEC); actives raise or lower the signal. The method, boiled down:
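Using DMSO as baseline, bidirectional curve fitting was applied to ICAM-1 ELISA signals from HUVEC in the 3C system, measured 24 h after compound addition.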
As to `CCOP(=S)(Oc1ccc([N+](=O)[O-])cc1)c1ccccc1` (configuration not stated), the result was inactive. The same measure, in the same setting: with `COP(=O)(O)OC` the entry was “inactive”; with `C=CC(=O)OCC(F)(F)C(F)F`, “inactive”.

As to `O=C(O)C(F)(OC(F)(F)C(F)(F)C(F)(F)F)C(F)(F)F` (configuration not stated), the outcome was inactive.

As for `O=P(OCC(Br)CBr)(OCC(Br)CBr)OCC(Br)CBr` (configuration not stated), the outcome was inactive. On the same count and under the same terms, with `N#Cc1cc([N+](=O)[O-])ccc1N` the entry was “inactive”. Take `O=c1ssc(Cl)c1Cl`: the AC50 is 11.3 µM (active). In the case of `CCOC(=O)c1ccccc1C(=O)OCC`, the outcome was inactive.

Turning to `CCOP(=S)(OCC)SCSc1ccc(Cl)cc1`, the outcome was inactive. Same read-out and setting: next, `OCC(F)(F)OC(F)(F)C(F)(F)OC(F)(F)C(F)(F)OC(F)(F)CO`: “inactive”; `COP(N)(=S)OC`: “inactive”.

As to `CC(C)(C)c1ccc(O)cc1`, the result was inactive. On the same count and under the same terms, with `FC(F)(F)C(F)(C(F)(F)F)C(F)(F)C(F)(F)CC1CO1` (configuration not stated) the entry was “inactive”. Still for that read-out and setting: next, `COCCOCCO`: “inactive”; `OCC1CO1` (configuration not stated): “inactive”. The same measure, in the same setting: with `CCCCC(CC)COC(=O)c1c(Br)c(Br)c(Br)c(Br)c1C(=O)OCC(CC)CCCC` (configuration not stated) the entry was “inactive”. For `ClC(Cl)(Cl)c1ccccc1`, the result was inactive. `C=CC(=O)OCC(CC)(COC(=O)C=C)COC(=O)C=C`: the AC50 is 2.71 µM (active). As for `CCOc1ccc(C(C)(C)COCc2cccc(Oc3ccccc3)c2)cc1`, the outcome was inactive. For `CCOS(=O)(=O)OCC`, the outcome was inactive. The same measure, in the same setting: with `c1ccc(OP(Oc2ccccc2)Oc2ccccc2)cc1` the entry was “inactive”. Same read-out and setting: next, `ClC(Cl)c1ccccc1`: “inactive”. Same read-out and setting: next, `Nc1ccc([N+](=O)[O-])cc1Cl`: “inactive”; `Cc1ccc(O)cc1C`: “inactive”.

Another test has as its target human Retinoic Acid Receptor beta (RARb), RARB (gene 5915) (UniProt P10826). In words: ATG_RARb_TRANS: Attagene TRANS-FACTORIAL HepG2 Assay for human Retinoic Acid Receptor beta (AID 2283004; active = hit-call score of the fitted dose curve at least 0.9, where 1 is the maximum).
Conditions: not given
The method, boiled down:
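Transient transfection of HepG2 with multiple reporter units → chemical dosing, 24 h → total RNA isolation → RT with oligo(dT) → reporter-specific PCR, 6-FAM primer extension, HpaI digest → capillary electrophoresis. Positive direction vs DMSO control.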
In the case of `N#Cc1ccc(O)cc1`, the outcome was inactive.

Take `O=C(O)C(F)(OC(F)(F)C(F)(F)C(F)(F)F)C(F)(F)F` (configuration not stated): the outcome was inactive. Take `CC(O)C#N` (configuration not stated): the molecule was called inactive.

As to `CCOC(=O)c1ccccc1C(=O)OCC`, the call was inactive.

Regarding `FC(F)(F)C(F)(C(F)(F)F)C(F)(F)C(F)(F)CC1CO1` (configuration not stated), the molecule was called inactive. On the same count and under the same terms, with `Clc1ccc(Oc2ccccc2)cc1` the entry was “inactive”; with `CC(C)CBr`, “inactive”; with `Cc1ccc(O)cc1C`, “inactive”.

The target of another test is Retinoic acid receptor alpha (Homo sapiens) (UniProt P10276). In words: ATG_RARa_TRANS: Attagene TRANS-FACTORIAL HepG2 Assay for human Retinoic Acid Receptor alpha (RARa) (AID 2283005; active = hit-call score of the fitted dose curve at least 0.9, where 1 is the maximum).
Sequence of Retinoic acid receptor alpha (Homo sapiens) (P10276 whole entry, looked up): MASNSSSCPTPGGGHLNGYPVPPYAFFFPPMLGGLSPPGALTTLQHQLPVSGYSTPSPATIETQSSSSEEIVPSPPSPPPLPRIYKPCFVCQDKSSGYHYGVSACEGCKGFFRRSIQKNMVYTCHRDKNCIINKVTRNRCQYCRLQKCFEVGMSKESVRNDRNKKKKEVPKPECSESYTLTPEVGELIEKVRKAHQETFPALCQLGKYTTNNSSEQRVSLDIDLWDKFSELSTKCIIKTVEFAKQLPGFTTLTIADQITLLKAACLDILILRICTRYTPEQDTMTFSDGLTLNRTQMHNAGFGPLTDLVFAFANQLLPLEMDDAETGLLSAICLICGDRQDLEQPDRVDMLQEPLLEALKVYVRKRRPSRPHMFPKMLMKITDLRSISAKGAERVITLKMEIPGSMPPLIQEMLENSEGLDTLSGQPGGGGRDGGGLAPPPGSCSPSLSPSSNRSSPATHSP
Conditions: not given
A digest of the protocol:
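HepG2 cells transiently transfected with multiple reporter units expressing chimeric RARα-GAL4 fusion, with GAL4-UAS-driven reporters. After 24 h compound exposure, reporter mRNA induction quantified by RT-PCR and capillary electrophoresis with fluorescent labeling; gain-of-signal fitted relative to DMSO control.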
Consider `COP(=O)(O)OC`, for which the outcome was inactive. With `O=C(O)C(F)(OC(F)(F)C(F)(F)C(F)(F)F)C(F)(F)F` (configuration not stated), the outcome was inactive.

Take `FC(F)(F)C(F)(C(F)(F)F)C(F)(F)C(F)(F)CC1CO1` (configuration not stated): the result was inactive. Still for that read-out and setting: with `ClC(Cl)c1ccccc1` the entry was “inactive”; with `C=C(C)C(=O)OCC1CO1` (configuration not stated), “inactive”.
